Drawing on PubChem BioAssay AID623868 (Vanderbilt High Throughput Screening Facility, 2012), this text covers manual score for 107 molecules.

In all, about 2,100 compounds went through this assay and about 760 (36%) were called active. Only a sample is shown. Unmarked numbers belong to inactive results.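 How the source made its calls: active means thallium-flux fluorescence traces judged by eye to show enhanced or reduced glutamate response, manual score 1 or -1, so both directions (some results past the limit were not filed as active); inactive means the rest, including fluorescent or raised-baseline compounds.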

The test can be described thus: non-GIRK thallium flux modulation in mGlu8 cells, confirmation, counter-screen for GIRK activator project, cell-based, HEK-293 rmGlu8, no GIRK (AID 623868).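 Further: extra codes mark interference with 3 for fluorescent and 4 for baseline rise.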 To be noted: thallium flux fluorescence, at 10 µM, actives lie on both sides, codes: 1 enhancer, -1 blocker, 0 none, thallium stimulus containing EC20 glutamate.
With `CCOCc1c(C(=O)OCC(=O)Nc2ccc(C)c(S(=O)(=O)N(C)C)c2)oc2ccccc12`, the manual score is 0. Under `O=C(NC(=S)Nc1ccccc1)c1csnn1` stands 1 (active); under `Cc1cccc2cc(/C=C3\N=C(c4ccccc4)OC3=O)c(N3CCOCC3)nc12`, 3. Consider `C=CCN(CC=C)C(=S)NC(=O)c1ccc(OC)c(Br)c1`, for which the manual score was 1 (active).

As to `O=C(COC(=O)C1CC2C=CC1C2)Nc1ccc2c(c1)OC(F)(F)O2` (configuration not stated), the manual score was 0. On to `Oc1c(N=Nc2ccccn2)ccc2ccccc12`, for which the manual score was 1 (active). Next, `Cc1[nH]c2ccccc2c1CN1CCc2ccccc2C1`: 0; `COc1ccc(CO/N=C/c2c(C)[nH]c(=O)[nH]c2=O)cc1`: 0. Next, `CSC(=O)NC12CC3CC(CC(C)(C3)C1)C2`: 0; `Cc1[nH]n2c(=O)cc(C(C)(C)C)nc2c1-c1ccccc1`: 1 (active); `O=C(NC(=S)Nc1ccccn1)c1ccco1`: 1 (active). Take `CCCCn1c(=N)n(CC(O)COc2cccc(C)c2)c2ccccc21` (configuration not stated): the manual score is 0. Under `Fc1ccccc1CNC(=S)Nc1ccc(Cl)cc1` stands 0.

For the molecule `CN1CCN(Cc2cccc(Oc3ccc(Cl)cc3)c2)CC1`, the manual score is 0. Next, `N#Cc1c(-c2ccco2)nc(SCc2ccc(F)cc2)[nH]c1=O`: -1 (active). Next, `Cc1ccc(C)n1-c1ccc(C(=O)NN)cc1`: 0. For the molecule `CCN(CC)CC(O)COc1ccccc1C(=O)CCc1ccccc1` (configuration not stated), the manual score was 0. Take `CC1CCc2c(sc(NC(=O)C(=O)NCc3ccco3)c2C#N)C1` (configuration not stated): the manual score was 1 (active). Under `O=C(Nc1nnc(-c2ccccc2F)s1)C1CCCO1` (configuration not stated) stands 0; under `CCOC(=O)c1c(NC(=S)NCCc2ccccc2)sc2c1CC(C(C)C)OC2` (configuration not stated), 0. Under `Cc1cccc(NC(=O)COc2ccc(Br)cc2/C=N/O)c1` stands 0; under `CCOc1cc(C2NN=C(c3ccc(C)cc3)S2)ccc1O` (configuration not stated), 1 (active). In the case of `CCNC(=S)N/N=C(\C)c1ccc(Cl)s1`, the manual score is 1 (active). Under `COC(=O)c1sc(NC(=S)NC(=O)c2ccccc2)nc1C` stands 1 (active); under `Cc1ccc(-c2nnn(CC(=O)NC3CC4CCC3C4)n2)cc1` (configuration not stated), 0; under `CN1CCN(c2ccccc2NS(=O)(=O)c2ccc3c(c2)CCN3C(=O)C2CCC2)CC1`, 0.

For the molecule `Clc1ccc2[nH]c3c(NCC4CCCO4)ncnc3c2c1` (configuration not stated), the manual score is 0. `Cc1cccc(NC(=S)NC(=O)c2cc(-c3ccccc3)nc3ccccc23)c1`: the manual score is 0.

On to `CCOC(=O)/C(=C\C=C1/Sc2cc(OCC)c(OCC)cc2N1CC)C(C)=O`, for which the manual score was 3.

Take `O=C1/C(=C\c2ccccn2)SC(=S)N1Nc1ncc(C(F)(F)F)cc1Cl`: the manual score was 0. Under `Cc1nc(/N=C(\N)NC(=O)c2ccccc2)nc2ccccc12` stands 0; under `O=C(NCCCN1CCN(c2cccc(Cl)c2)CC1)c1cccc(N2CCCC2=O)c1`, 0; under `COc1ccc(Cn2c(=S)[nH]c3ccsc3c2=O)cc1`, 1 (active). Next, `CC(C)C(=O)Nc1nnn(C)n1`: 0. For the molecule `O=C(NNS(=O)(=O)c1ccccc1F)c1cccc(S(=O)(=O)N2CCOCC2)c1`, the manual score is 0. Consider `COc1cccc(NC(=S)N/N=C2/CCCCc3ccccc32)c1`, for which the manual score was 1 (active).

For the molecule `CC1(C)Cc2c(sc3[nH]c(=S)n(Cc4ccco4)c(=O)c23)CO1`, the manual score was 1 (active).

Consider `COc1ccc(C)cc1NC(=O)NCCC1=CCCCC1`, for which the manual score is 0.

As for `CCC(c1nnnn1Cc1ccc(OC)cc1)N(CCCO)Cc1cc2cc3c(cc2[nH]c1=O)OCO3` (configuration not stated), the manual score was 0. Under `CCCCN(CCCC)c1ccc(C(=O)c2ccccc2C(=O)O)c(O)c1` stands -0.5. Next, `CC(C)N=c1scc(-c2cccs2)n1/N=C/c1ccc(O)c(O)c1O`: 0.

Take `CCOC(=O)c1c(NS(=O)(=O)c2cccc(OC)c2)sc2c1CCC2`: the manual score was 1 (active). On to `CCOC(=O)C1=C(C)NC(=O)NC1c1ccc(Br)o1` (configuration not stated), for which the manual score was 0. Under `COc1ccccc1C(=O)NC(=S)NNC(=O)c1sc2ccccc2c1Cl` stands 1 (active). Consider `O=C(COc1ccccc1)NNC(=S)NC(=O)c1ccc(Cl)cc1Cl`, for which the manual score is 1 (active).

For `Cc1ccc(OCC(=O)N/N=C/c2cccn2C)cc1`, the manual score was 0. Under `CN(C)S(=O)(=O)c1cccc(NC(=S)Nc2cc(Cl)cc(Cl)c2)c1` stands 0; under `CCOC(=O)CSc1nc2c(sc(=S)n2-c2ccccc2OC)c(=O)n1Cc1ccco1`, -0.5; under `C#CCSc1nnc(-c2cccc3ccccc23)o1`, 0. Under `CCC(=O)c1ccc(N2CCN(C(=O)c3cc([N+](=O)[O-])ccc3N3CCN(C)CC3)CC2)c(F)c1` stands 0; under `CC(C)CNC(=S)NC(=O)c1ccc(F)cc1`, 1 (active); under `COc1ccc(-c2nnc(NC(=O)c3ccc(F)cc3)o2)cc1`, 1 (active). Under `N#CC(C#N)=C1C=C2C=C(N3CCCCC3)CCC2CC1` (configuration not stated) stands 3.

`O=C(NC(=S)N1CCN(Cc2ccccc2)CC1)c1ccccc1`: the manual score was 1 (active). Next, `COC(=O)CSC1=NS(=O)(=O)c2ccccc21`: 0; `CCC(C)c1ccc(NC(=S)Nc2ccc(OC)c(OC)c2)cc1` (configuration not stated): 0. Under `Cc1ccc(OCC(=O)NC(=S)Nc2cccc(C)n2)cc1` stands 1 (active); under `CC1CC(C)CN(Cc2nc(N)nc(Nc3ccc4ccccc4c3)n2)C1` (configuration not stated), 0. As to `Cc1ccc(-c2n[nH]c(=S)n2/N=C/c2cccs2)cc1`, the manual score was 1 (active). Consider `Cc1cc(CC(C)C)n(-c2nc3ccccc3c(=O)n2OCC(N)=O)n1`, for which the manual score is 0. Next, `S=c1[nH]nc(-c2cc3c(s2)-c2ccccc2CC3)o1`: 1 (active); `FC(F)(F)c1ccc2nnc(-c3c(Cl)cccc3Cl)n2c1`: 0; `CCOc1cccc(C(=O)NC(=S)Nc2ccccc2)c1`: 0.

Consider `COc1ccc(Cl)cc1C(=O)CSc1nnnn1C1CCCC1`, for which the manual score was 0. Next, `Cc1ccc(N=Cc2cc3c(cc2O)OC(N)=C(C#N)C3c2ccccc2)cc1` (configuration not stated): -1 (active); `CCN(CC)c1ccc(/C=C2/C(=O)c3ccc(C(=O)O)cc3C2=O)cc1`: 3. Under `O=C(CCCc1nc(-c2ccc(Cl)cc2)no1)N1CCOCC1` stands 0; under `Cc1c(C(=O)NC(=S)Nc2ccccc2N2CCCC2)cccc1[N+](=O)[O-]`, 1 (active). For the molecule `Clc1ccccc1-c1nn2c(COc3ccccc3)nnc2s1`, the manual score is 0. With `COc1cccc(-c2cc(C(=O)NC3CCCC3)no2)c1`, the manual score is 0. Next, `Cc1ccccc1Cn1c(=N)n(CC(O)c2ccco2)c2ccccc21` (configuration not stated): 0; `Cc1ccc2oc(=O)c3cnn(CC(=O)N4CCc5ccccc5C4)c3c2c1`: -1 (active); `COc1ccc(NC(=O)Nc2cc(C)ccc2OC)cc1`: 0. Next, `Cc1cccc(NC(=S)NC(=O)CCc2ccccc2)c1`: 1 (active); `Cc1ccc(NC(=O)Cc2ccccc2Cl)cc1S(=O)(=O)N(C)C`: 0.

As for `CCCCCCc1cc2cc(C(=O)NC)c(=N)oc2cc1O`, the manual score was 3. Under `CCc1cc(C(=O)NNC(=S)Nc2ccccc2C)cs1` stands 1 (active); under `C/C(CC(C)(C)C1CCCCC1)=N\NC(N)=S`, 0.

With `CC(=O)Nc1ccc(S(=O)(=O)NC(C(=O)O)C2=CCC=CC2)cc1` (configuration not stated), the manual score was 0. Under `CCc1nc(SCC(=O)Nc2nnc(CC)s2)c2c(C)c(C)sc2n1` stands 1 (active); under `Cc1cccc(-n2c(O)c(/C=N/NC(=O)c3ccccc3Cl)c3ccccc3c2=O)n1`, 3; under `COc1cc(/C=C(/C#N)c2ccc(F)cc2)ccc1OCc1ccc(C(=O)O)o1`, -1 (active). Under `CCc1cccc(NC(=O)NC2CCCCC2)c1` stands -0.5.

Regarding `CON(c1nc(Cl)nc(N(C)C)n1)S(=O)(=O)c1ccccc1Cl`, the manual score was 0. Under `O=C(COc1ccccc1)NC(=S)Nc1ccc2c(c1)Cc1ccccc1-2` stands 0; under `CCOC(=O)c1c(C)[nH]c(=S)c(C#N)c1-c1ccc(Cl)cc1`, 0.5. Under `CC(Nc1ccc(Br)cn1)c1cc(Cl)ccc1O` (configuration not stated) stands 0; under `CCC(CC)c1nnc(NC(=O)c2ccc3ccccc3n2)s1`, 1 (active); under `CC1CCCC(NC(=S)NC(=O)c2ccccc2Br)C1C` (configuration not stated), 1 (active). Next, `CCCCn1c(=O)[nH]c2nc3cc(N)ccc3nc2c1=O`: 3; `O=C1C(Cl)=C(N2CCOCC2)C(=O)N1c1cccc(Cl)c1`: 0; `O=C(NC(=S)Nc1cccc(Cl)c1N1CCCCC1)c1ccco1`: 1 (active).

As for `O=C(NC(=S)Nc1ccccn1)c1cc(-c2ccccc2)nc2ccccc12`, the manual score was 1 (active). Next, `Cc1cccn2c(=O)c(/C=N/O)c(N3CCCC3)nc12`: 0; `COc1ccc(C(=O)NC(=S)N2CCCCC2)cc1`: 1 (active); `CCC(C)(C)n1nnnc1C(c1ccccn1)N1CCCCC1` (configuration not stated): 0. Under `CC1(C)Cc2c(sc3[nH]c(=S)n(Cc4ccccc4)c(=O)c23)CO1` stands 1 (active); under `Oc1cccc(Nc2nc(NCC3CCCO3)c3ccccc3n2)c1` (configuration not stated), 0; under `S=C(N/N=C/c1ccccc1Cl)Nc1ccccc1`, 0. Next, `CCOC(=O)c1ccccc1NC(=O)CSc1nnc(COc2ccccc2C)n1C`: -1 (active); `Cc1ccc(-c2cc(-c3ccccc3)[nH]c(=S)c2C#N)cc1`: 1 (active); `CC1CCCC(NC(=S)Nc2ccc(SC(F)F)cc2)C1C` (configuration not stated): 0. As to `CCCN1CCC(NC(=O)Nc2ccc(F)cc2F)CC1`, the manual score was 0. Next, `COc1ccc2nc(NC(=S)N(C)C)sc2c1`: 1 (active); `CCOc1ccc(-c2nnc(NC(=O)c3ccc(OCC(C)C)c(OC)c3)o2)cc1`: 1 (active); `Clc1ccc(CSc2ncn(-c3ccccc3)n2)cc1`: 0. Next, `Cc1ccc([N+](=O)[O-])cc1NC(=S)NC(=O)c1ccco1`: 1 (active).
